The values that follow come from ChEMBL document CHEMBL3988442, “University of Dundee, Small-Polar-MMV Screening Library” (2021).

Screen size: about 48,000 compounds; about 13,000 (27%) showed an effect of 50% or more. The list shows a part of the results.

For this assay, the system named is Wolbachia pipientis. Description: Anti-Wolbachia Cell-Based Screen. Set-up: scale not given: in the data most compounds retested in dose-response had high values. The following applies: 5 µM. It is filed as functional.
In the case of `COc1c(CNCc2ccccc2CO)c(C)nn1C`, the “Percent Effect” value is reported as -3.857%.
`O=C(O)C(c1ccc2[nH]ccc2c1)N1CCN(c2cnccn2)CC1` (stereo not given): the “Percent Effect” value is -11.7%.
In the case of `Cn1c(N)nnc1SCC1OCCc2ccccc21` (stereo not given), the “Percent Effect” value was -8.673%.
`O=C(CCCc1ccccc1)N1CCC(Nc2cccnn2)CC1`: the “Percent Effect” value is 109.6%.
The value for `COc1cccc(C(=O)NS(=O)(=O)c2cccc(C#N)c2)c1` was 105.7%; that for `CSCc1cc(F)ccc1CNCc1ccncc1` was 99.15%.
The value for `O=C(Nc1cc(-c2ccncc2)no1)C1CC1` was -3.278%; that for `CCCC(NC(=O)c1cc(C2CC2)[nH]n1)c1nnc2ccccn12` (stereo not given) was 4.911%; that for `CCOc1ccccc1OC1CCN(C(=O)c2cc[nH]n2)CC1` was -11.18%.
The result for `Cc1nc(CN2CCc3cc(C(=O)O)c(N(C)C)nc3CC2)cs1.O=C(O)C(F)(F)F.O=C(O)C(F)(F)F` reads 99.11%; that for `Cc1nn(C)c2nc(NC(C)c3nnn[nH]3)sc12` (stereo not given), 114.7%; that for `CCc1nc(C)sc1CN1CCc2[nH]nc(-c3ccc(F)c(F)c3)c2C1`, 80.67%.
Regarding `CCS(=O)(=O)N1CC[C@@H]2[C@H]1CCC(=O)N2CCOC`, the “Percent Effect” value was determined as 101.4%.
The result for `CC(C)NC(=O)N1CCC2(CC1)CC[C@@]1(C(=O)N(C)C)CN(C)C[C@@H]21` reads -18.22%; that for `COc1ccc(C(=O)N2CCN(C(=O)CCCc3cn[nH]c3)CC2)cc1`, -2.583%; that for `CNC(=O)c1cnc(/C=C/c2ccc(OC)c(O)c2)s1`, -1.59%.
The value for `Cc1nc(C(C)(C)NCc2ncc(C(C)C)o2)sc1C` was 0.4552%; that for `CCc1ncc2c(n1)CN(C(=O)CCCc1ccc(OC)cc1)C2` was -1.775%.
The value for `CCS(=O)(=O)N1C[C@H]2CN(Cc3cccnc3)C(=O)[C@H]2C1.O=C(O)C(F)(F)F` was -7.035%; that for `COCC(O)CN1CCC(=O)N(CC2CC2)Cc2ccccc21` (stereo not given) was 108.3%.
Turning to `CCOC(=O)[C@H]1[C@@H](O)C(=O)N(C)C12CCN(C(=O)OC)CC2`, the “Percent Effect” value is recorded as 97.39%.
The value for `CCN1C(=O)[C@H]2CN(CC(C)C)C[C@H]2C12CCN(S(C)(=O)=O)CC2.O=C(O)C(F)(F)F` was 7.177%.
The result for `CN(C)CCN1C[C@@H]2CN(C(=O)C3CCOC3)C[C@@H]2C1=O.O=C(O)C(F)(F)F` (stereo not given in full) reads -5.233%; that for `CN(C(=O)C1CCOCC1)[C@@H]1CCC[C@@H](N2CCCC2)[C@@H]1O`, 75.81%.
On to `Cc1csc2c(C3CCN(C(=O)Cn4cncn4)CC3)nc(C)n12`, for which the “Percent Effect” value was determined as 67.21%.
For the compound `CC(C)NC(=O)N1CCN(S(=O)(=O)C2CC2)CC2(CC(=O)N(C)C2)C1` (stereo not given), the “Percent Effect” value is on record as -16.72%.
The result for `O=C([C@H]1C[C@H]2OCC[C@H]2N(C(=O)C2CCOCC2)C1)N1CCCCO1` reads -4.541%.
Turning to `CC(C)COCC(NC(=O)Cc1ccn[nH]1)c1ccco1` (stereo not given), the “Percent Effect” value was -5.318%.
`CN1CCOC[C@H]1c1nc(-c2ccccc2)c[nH]1`: the “Percent Effect” value is reported as 1.409%.
Consider `O=C(O)C(F)(F)F.c1ccn(Cc2noc3c2CN(Cc2ccsc2)CC3)c1`, for which the “Percent Effect” value was -2.985%.
The result for `OC(CN1CCN(CC2CCCCC2)CC1)c1ccccc1` (stereo not given) reads 21.16%; that for `CCN(CCNC(=O)c1cccnc1OCCOC)C1CC1`, 95.99%.
The result for `CCc1nsc(N2CCn3c(nnc3C(F)(F)F)C2)n1` reads 3.315%; that for `CCN(CC)C(=O)[C@@H]1C[C@H](N)CN1c1noc(-c2ccccc2)n1`, 2.719%.
As for `CN(C)C(=O)CS(=O)(=O)Cc1cc(Cl)c2c(c1)OCCCO2`, the “Percent Effect” value was determined as -2.577%.
As to `CS(=O)(=O)N1CC[C@]2(C[C@@H](OCC3CCC3)CO2)C1`, the “Percent Effect” value came out at 0.0763%.
In the case of `CSc1cccc(CN2CCC(CCC(=O)Nc3ccccc3)CC2)c1`, the “Percent Effect” value is listed as 5.512%.
The result for `Cn1cc(C(=O)N2CC[C@@]3(O)CCN(C(=O)C4CCCC4)C[C@H]3C2)cn1` reads 2.716%; that for `CC(=O)N1CCc2[nH]nc(C(=O)N3CCOCC3)c2C1`, -13.35%; that for `O=C(c1cc(=O)[nH]c(=O)[nH]1)N1CCCCC1c1ccc(F)cc1` (stereo not given), -19.12%.
`Cn1cc(C(=O)N2CCOc3ccccc32)ccc1=O`: the “Percent Effect” value was -9.078%.
The result for `Cc1ccccc1C1(CNC(=O)NC(C)c2nncn2C)CC1` (stereo not given) reads 118.5%; that for `COc1ccnc(CN2CCCC(CCc3ccc(F)cc3)C2)c1OC` (stereo not given), -12.62%.
As for `O=C1CN(C(=O)C2CCCCC2)CC(O)CN1Cc1ccco1` (stereo not given), the “Percent Effect” value turned out to be 88.46%.
The value for `COc1cc(NC(=O)NCCO)ccc1N1CCOC1=O` was -1.059%; that for `Cc1nn(C)c(N(C)C)c1CNCc1cccc(Cl)c1` was 10.47%; that for `CC(C(=O)Nc1ccnn1C(C)C)N1CCN(Cc2ccccc2)CC1` (stereo not given) was -23.16%.
The result for `CCN1CCOCC12CCN(c1ccc(C#N)cc1)CC2.O=C(O)C(F)(F)F` reads -6.455%; that for `Cc1ccc(N2CCCc3sc(C(=O)NCC4CCCO4)nc32)nn1` (stereo not given), 101.4%; that for `CN(C)C(=O)N1CC(=O)NCC12CCN(C(=O)c1ccco1)C2` (stereo not given), -32.82%.
